Source: PubChem BioAssay (several laboratories)
Hits are enriched below; roughly 3.1% of the tested compounds scored in any of these assays.
Neddyl block: cullin neddylation inhibition; P61081+Q13564; TR-FRET cullin neddylation, biochemical; calls only at 25 µM; 0.58% of 360,000 active; AID 651699; in the data active = inhibition above about 36%
LEDGF integ inh: blocks HIV-1 LEDGF/p75-dependent DNA integration; TR-FRET IN-LEDGF/p75 DNA integration, Eu/Cy5; AID 743269; 0.64% of 370,000 active; inhibition, % at 3.7 µM;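 active = inhibition above the screen-wide mean plus 3 SD, cut at about 13% in these data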;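 also: signal is the Cy5 over europium emission ratio at 671 and 618 nm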
UHRF1 MBD2 ctr: blocks human UHRF1 binding to methylated DNA; inhibition, % at 4.4 µM; UHRF1 binding to methylated oligo, TR-FRET; AID 687016; Q96T88; 0.75% of 370,000 active; in the data active = inhibition above about 21%;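 also: UHRF1 SRA domain binding a hemimethylated CpG hairpin DNA probe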
MBD2 DNA inh: MBD2-methylated oligo binding inhibition. TR-FRET, MBD2 binding to methylated oligonucleotide. Q9UBB5. inhibition, % at 4.4 µM. 0.31% of 370,000 active; in the data active = inhibition above about 13%
Rin1-Abl PPI inh: human Rin1-Abl interaction inhibition; P00519+Q13671; TR-FRET Rin1/Abl binding, biochemical; inhibition, % at 7.35 µM; 0.4% of 360,000 active; AID 588664; in the data active = inhibition above about 5%, passing the limit was not always enough
Target sequence (P00519 whole entry, looked up): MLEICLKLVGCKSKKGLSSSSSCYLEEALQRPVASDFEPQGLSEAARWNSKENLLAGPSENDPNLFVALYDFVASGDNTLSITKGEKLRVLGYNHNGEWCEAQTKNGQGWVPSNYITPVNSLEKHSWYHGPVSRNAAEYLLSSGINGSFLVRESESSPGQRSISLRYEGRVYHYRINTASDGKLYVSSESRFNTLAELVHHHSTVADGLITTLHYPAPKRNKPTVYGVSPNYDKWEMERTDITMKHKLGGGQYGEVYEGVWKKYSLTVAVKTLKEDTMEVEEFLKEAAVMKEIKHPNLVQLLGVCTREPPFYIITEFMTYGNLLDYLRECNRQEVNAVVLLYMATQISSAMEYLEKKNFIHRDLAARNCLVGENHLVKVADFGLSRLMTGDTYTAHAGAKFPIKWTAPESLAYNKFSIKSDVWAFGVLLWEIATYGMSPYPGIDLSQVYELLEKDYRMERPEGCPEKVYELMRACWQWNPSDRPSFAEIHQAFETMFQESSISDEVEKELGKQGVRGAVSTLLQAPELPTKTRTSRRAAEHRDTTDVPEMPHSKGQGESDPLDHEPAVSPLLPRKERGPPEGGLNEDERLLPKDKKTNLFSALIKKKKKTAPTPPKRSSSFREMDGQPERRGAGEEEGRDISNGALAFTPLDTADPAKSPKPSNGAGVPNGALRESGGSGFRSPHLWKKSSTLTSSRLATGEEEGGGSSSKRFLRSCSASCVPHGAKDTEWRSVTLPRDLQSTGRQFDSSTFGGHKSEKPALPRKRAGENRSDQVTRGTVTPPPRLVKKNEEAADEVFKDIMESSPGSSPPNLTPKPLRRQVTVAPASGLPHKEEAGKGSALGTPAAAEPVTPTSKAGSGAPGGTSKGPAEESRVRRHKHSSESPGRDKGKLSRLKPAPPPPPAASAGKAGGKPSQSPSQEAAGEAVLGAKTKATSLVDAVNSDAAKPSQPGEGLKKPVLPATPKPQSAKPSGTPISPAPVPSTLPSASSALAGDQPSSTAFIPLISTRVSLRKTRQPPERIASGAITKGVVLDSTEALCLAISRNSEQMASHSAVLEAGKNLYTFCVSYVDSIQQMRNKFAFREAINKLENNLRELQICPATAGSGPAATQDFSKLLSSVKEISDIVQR
Target sequence (Q13671 whole entry, looked up): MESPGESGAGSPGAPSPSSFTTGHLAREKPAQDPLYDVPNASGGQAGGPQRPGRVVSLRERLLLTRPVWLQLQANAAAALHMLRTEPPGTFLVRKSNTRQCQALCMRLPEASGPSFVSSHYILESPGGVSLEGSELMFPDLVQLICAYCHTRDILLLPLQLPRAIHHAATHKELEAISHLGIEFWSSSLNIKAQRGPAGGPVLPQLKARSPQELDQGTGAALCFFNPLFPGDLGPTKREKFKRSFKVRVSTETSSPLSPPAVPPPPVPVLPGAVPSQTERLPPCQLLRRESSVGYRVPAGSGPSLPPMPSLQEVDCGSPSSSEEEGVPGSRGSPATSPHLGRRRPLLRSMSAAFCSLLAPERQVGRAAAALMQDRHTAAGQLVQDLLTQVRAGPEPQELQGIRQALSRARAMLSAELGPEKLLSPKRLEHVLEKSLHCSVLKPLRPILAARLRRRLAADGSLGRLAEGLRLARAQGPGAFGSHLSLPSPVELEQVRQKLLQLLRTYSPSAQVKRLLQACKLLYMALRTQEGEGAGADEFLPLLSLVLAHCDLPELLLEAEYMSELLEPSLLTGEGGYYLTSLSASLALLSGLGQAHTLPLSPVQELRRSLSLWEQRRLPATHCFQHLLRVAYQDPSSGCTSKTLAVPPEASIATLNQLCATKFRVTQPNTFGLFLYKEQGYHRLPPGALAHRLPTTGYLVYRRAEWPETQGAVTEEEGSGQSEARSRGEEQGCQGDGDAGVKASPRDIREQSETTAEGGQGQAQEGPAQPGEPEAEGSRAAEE
proKLK7 act: activates the human kallikrein-7 zymogen. purified proKLK7, EDANS-DABCYL substrate fluorescence; 100% is mature enzyme control, 0% vehicle. activation, % at 7 µM. 0.9% of 370,000 active;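 active = activation above the mean of all tested compounds plus 3 SD, computed per campaign excluding outliers beyond control limits, cut at about 13% in these data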
KLK7 act conf: confirmation of human kallikrein-7 zymogen activators. shares compounds with proKLK7 act. 68% of 3,200 active. activation, % at 7 µM. purified proKLK7, EDANS-DABCYL substrate fluorescence; scaled: vehicle 0, mature enzyme 100;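 active = activation, as change over the incubation, above the mean of all tested compounds plus 3 SD, cut at about 13% in these data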
EDANS interfere: counter-screen for kallikrein-7 activators: EDANS-DABCYL optical interference; 80% of 3,200 active; EDANS-DABCYL substrate fluorescence interference, no enzyme, 4 h; solvent 0%, active enzyme control 100%; shares compounds with proKLK7 act; activation, % at 7 µM;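 active = activation above the all-compound mean plus 3 SD, ignoring values outside control-based bounds, cut at about 4.8% in these data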;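 also: value is the 4 h activation minus the activation read at time zero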
K7 EDANS ctr: optically interferes with EDANS-DABCYL fluorescence, kallikrein-7 activator counter-screen; shares compounds with proKLK7 act; EDANS-DABCYL peptide fluorescence interference, no enzyme; EC50, µM; 20% of 250 active;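 active = compounds that raise the fluorescence signal in this interference counterscreen, with EC50 at or below 10 µM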;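 also: intact quenched peptide substrate alone read at 355 nm excitation and 520 nm emission; signal is fluorescence gain from T0 to T4 after four hours at room temperature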
Numbers stand for hits; n = inactive; x = not tested or not shown.

SMILES | Neddyl block | LEDGF integ inh | UHRF1 MBD2 ctr | MBD2 DNA inh | Rin1-Abl PPI inh | proKLK7 act | KLK7 act conf | EDANS interfere | others
CC(=O)c1ccc(-c2cccs2)s1 | n | n | n | n | n | 63 | 63 | 69
O=C(N/N=C/c1ccc[nH]1)c1ccc(O)cc1 | n | n | n | n | n | n | x | x
CCN(CC)Cc1c(O)ccc2cc(-c3nc4ccccc4n3C)c(=O)oc12 | n | n | n | n | n | 52 | 73 | 76
CCOc1ccc2c(c1)/C(=C(\C(Cl)=C(Cl)Cl)[N+](=O)[O-])N2 | n | n | n | n | n | 18 | 53 | 61
CCC(CC)C1C(C#N)=C(N)Oc2cc(C)oc(=O)c21 (configuration not stated) | n | n | n | n | n | n | x | x
COc1cccc([C@@H]2CC=C(C(=O)O)[C@H](c3ccccc3)N2S(=O)(=O)c2ccc(C)cc2)c1 | n | n | n | n | n | n | x | x
O=C(Nc1cc(NC(=O)c2ccccc2F)ccc1Cl)c1ccccc1 | n | n | n | n | n | n | x | x
Cc1[nH]n(-c2ccccc2)c(=O)c1C(=O)Nc1ccccc1 | n | n | n | n | n | n | x | x
COc1cc(-c2c(-c3ccsc3)sc3ccccc23)cc(OC)c1OC | n | n | n | n | n | n | x | x
COc1ccccc1C=C1CCc2ccccc2C1=O | n | n | n | n | n | n | x | x
O=C(c1cc(-c2cccs2)nc2ccccc12)N1CCN(CCO)CC1 | x | n | n | n | n | 14 | 22 | 14 | K7 EDANS ctr=n
Cc1cc(=O)oc2cc(N3C(=O)CC(Cc4ccccc4)C3=O)ccc12 (configuration not stated) | n | n | n | n | n | 19 | 25 | 23
C[C@H]1CN([C@@H](C)CO)C(=O)c2cccc(NC(=O)c3nc4ccccc4s3)c2O[C@H]1CN(C)C(=O)Nc1ccc(F)cc1 | n | n | n | n | n | n | x | x
COc1cc(-c2nc3ccc(N4CCN(C)CC4)cc3[nH]2)cc(OC)c1OC | x | n | n | n | n | 81 | 64 | 70
CSCC[C@H](NC(=O)COc1cc2c(c3oc(=O)c(C)c(C)c13)CCC(C)(C)O2)C(=O)O | x | n | n | n | n | 57.1 | 67.3 | 72.8
CCOc1ccccc1Oc1c(C)oc2c(CN3CCN(CCO)CC3)c(O)ccc2c1=O | x | n | n | n | n | 129.2 | 68.2 | 66.0
Cc1cc(C)nc(N2CCC(C(=O)N(C)CCc3ccccn3)CC2)n1 | x | n | n | n | x | n | x | x
C#CCNC(=O)C[C@H]1C[C@@]2(C(=O)OC)C(=C[C@H](C3CCCC3)O[C@@H]2C)N(Cc2cccc3ccccc23)C1=O | x | n | n | n | x | n | x | x
CC(=O)Nc1ccc(S(=O)(=O)Nc2cccc(-c3cn4cccnc4n3)c2)cc1 | x | n | n | n | n | 42.8 | n | 7.8
CCCCNc1nc(-c2ccccc2)cc(C(F)(F)F)c1C(N)=O | x | n | n | n | n | 19 | n | n
Cc1ccc(S(=O)(=O)NCC(=O)OCN2C(=O)c3ccccc3C2=O)cc1 | x | n | n | n | x | n | x | x
C#CCN(C[C@@H]1[C@@H](OC(=O)NCC2CCCCC2)[C@@H](OC(=O)NCC2CCCCC2)Cn2c(=O)n(CCCCCC)c(=O)n21)S(=O)(=O)c1ccc(C)cc1 | n | n | n | n | n | n | x | x
O=C(CCn1nnc2ccccc21)N1CCN(c2ccccc2F)CC1 | x | n | n | n | x | n | x | x
Cc1cccc(NC(=S)NNC(=S)NC2CCCCC2)c1C | n | n | n | n | n | 28 | n | n
CCOC(=O)c1ccc(Oc2c(C)oc3c(CN4CCN(C)CC4)c(O)ccc3c2=O)cc1 | x | n | n | n | n | 118.8 | 75.9 | 70.2
SMILES | Neddyl block | LEDGF integ inh | UHRF1 MBD2 ctr | MBD2 DNA inh | Rin1-Abl PPI inh | proKLK7 act | KLK7 act conf | EDANS interfere | others
CC(=O)c1ccc(NC(=O)CSc2nnc3ccc(-c4ccccn4)nn23)cc1 | n | n | n | n | n | n | x | x
CC[C@@H]1C(c2ccc(F)cc2)=NN(c2ccccc2)[C@H]1C(=O)N1CCOC1=O | n | n | n | n | n | 81 | 64 | 54 | K7 EDANS ctr=7.4
Cc1cc(C)c2nc(N3C(=O)C(O)=C(C(=O)c4ccco4)C3c3cccc(O)c3)sc2c1 (configuration not stated) | n | n | n | n | n | 14 | 20 | 22
CCOC(=O)C1=C[C@@H](C2CCCC2)N(S(=O)(=O)c2ccc([N+](=O)[O-])cc2)[C@H]1c1ccccc1 | n | n | n | n | n | n | x | x
CC(C)(C)c1ccc(C#C[C@@H]2C=C[C@H]3OC(=O)CC/C=C/CCC(=O)OC[C@H]3O2)cc1 | x | n | n | n | x | n | x | x
Cc1cc(=O)oc2c3c(cc(OCC(=O)Nc4ccc(CCO)cc4)c12)OC(C)(C)CC3 | x | n | n | n | n | n | x | x
Cc1ccccc1Cn1cc(COC(=O)N2CCOCC2)nn1 | x | n | n | n | x | n | x | x
Cc1ccc2[nH]c3c(=O)n(CC(=O)N4CC(C)CC(C)C4)ncc3c2c1 (configuration not stated) | n | n | n | n | n | n | x | x
O=S(=O)(c1ccccc1)N(CC1CO1)c1cc(Cl)ccc1Cl (configuration not stated) | n | n | n | n | n | n | x | x
Cc1cc(NCCCO)n2c(nc3ccccc32)c1C#N | x | n | n | n | n | 15 | 51 | 70
O=C(c1cccs1)n1ccc2ccc(-c3ccc4ccn(Cc5ccccc5)c4c3)cc21 | x | n | n | n | x | n | x | x
CCOC(=O)c1c(NC(=S)Nc2ccc(Cl)cc2)sc2c1CCN(C)C2 | n | n | n | n | n | 18 | 20 | 21
CSc1cccc(N2CC(C(=O)N(CC(C)C)c3c(N)n(Cc4ccccc4)c(=O)[nH]c3=O)CC2=O)c1 (configuration not stated) | n | n | n | n | n | n | x | x
C[C@H]1[C@H](N(Cc2cccs2)Cc2cccs2)CC[C@@]23CCCN2C(=O)CCC[C@@H]13 | x | n | n | n | x | x | x | x
COC(=O)CSc1nc2ccccn2c(=O)c1C=O | n | n | n | n | n | 59 | 77 | 69
CCC(C)N(C(=O)CSc1nnc(C)n1C)C1CCS(=O)(=O)C1 (configuration not stated) | n | n | n | n | n | n | x | x
COc1ccccc1Oc1c(C)oc2c(CN3CCN(CCO)CC3)c(O)ccc2c1=O | x | n | n | n | x | 115.8 | 66.4 | 70.0
COc1ccc2nc3sc(C(=O)N4CCN(C)CC4)cc3cc2c1 | n | n | n | n | n | n | x | x
